Measured values taken from ChEMBL document CHEMBL3988442, “University of Dundee, Small-Polar-MMV Screening Library” (2021).
For some of these results: Measured potencies and affinities stand elsewhere.

What was measured:
Parameters in all cases: scale not given: direction of the effect not stated beside the values
[1] = target: Protein translocase subunit SecA (Escherichia coli (strain K12)) (UniProt P10408); assay: Assay to Identify E. coli SecA ATPase Inhibitors; format: functional; conditions: 30 µM
[2] = target: T1, Ubiquitin-activating enzyme e1, putative (Leishmania donovani (strain BPK282A1)) (UniProt E9BSI1); assay: Leishmania donovani Ubiquitin Activating Enzyme (LdE1); format: functional; conditions: 30 µM
T1 sequence (whole entry): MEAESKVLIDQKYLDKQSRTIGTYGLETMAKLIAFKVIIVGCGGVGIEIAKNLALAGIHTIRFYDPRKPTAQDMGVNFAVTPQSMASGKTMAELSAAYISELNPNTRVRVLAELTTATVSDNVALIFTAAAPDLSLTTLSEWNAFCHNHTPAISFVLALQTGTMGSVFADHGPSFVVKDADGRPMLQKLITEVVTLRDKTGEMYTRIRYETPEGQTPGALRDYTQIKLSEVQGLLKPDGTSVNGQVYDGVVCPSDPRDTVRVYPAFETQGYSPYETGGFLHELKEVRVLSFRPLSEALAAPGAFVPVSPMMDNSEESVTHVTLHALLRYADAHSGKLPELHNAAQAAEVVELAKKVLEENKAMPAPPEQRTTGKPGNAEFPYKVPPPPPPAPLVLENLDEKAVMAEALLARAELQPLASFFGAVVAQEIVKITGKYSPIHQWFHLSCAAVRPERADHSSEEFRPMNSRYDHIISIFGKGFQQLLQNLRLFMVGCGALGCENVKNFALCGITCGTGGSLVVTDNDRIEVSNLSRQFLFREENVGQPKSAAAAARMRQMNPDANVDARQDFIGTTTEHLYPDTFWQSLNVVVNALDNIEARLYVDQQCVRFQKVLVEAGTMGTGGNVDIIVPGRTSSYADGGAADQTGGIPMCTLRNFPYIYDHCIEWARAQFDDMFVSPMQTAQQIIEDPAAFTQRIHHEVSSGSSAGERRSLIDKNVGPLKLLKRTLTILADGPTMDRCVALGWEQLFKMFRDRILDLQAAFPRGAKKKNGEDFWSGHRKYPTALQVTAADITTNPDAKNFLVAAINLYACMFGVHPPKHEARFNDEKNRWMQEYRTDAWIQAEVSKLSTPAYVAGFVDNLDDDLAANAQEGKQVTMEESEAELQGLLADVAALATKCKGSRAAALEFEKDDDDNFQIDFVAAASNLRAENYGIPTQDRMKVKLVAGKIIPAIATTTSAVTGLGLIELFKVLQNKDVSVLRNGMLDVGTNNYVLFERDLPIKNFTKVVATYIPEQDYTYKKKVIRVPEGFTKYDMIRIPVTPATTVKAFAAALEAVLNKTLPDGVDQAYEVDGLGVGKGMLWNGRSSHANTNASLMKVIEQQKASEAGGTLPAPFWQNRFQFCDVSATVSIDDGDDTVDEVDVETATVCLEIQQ

[3] = target: AMP-activated protein kinase, AMPK (Homo sapiens) (UniProt P54646+O43741+P54619+Q9UGJ0+Q9Y478+Q13131+Q9UGI9); assay: AMP-dependent Kinase enzyme assay. An in vitro enzyme assay that detects ADP turnover that is directly proportional to AMPK activity. This uses naive AMPK that is activated during the assay with MK-8722; format: functional; conditions: 30 µM
[4] = target: Sialic acid-binding Ig-like lectin 9 (Homo sapiens) (UniProt Q9Y336); assay: Hs-Siglec9 ALPHAscreen SOP 20170721; conditions: 10 µM
Trypanosoma cruzi = assay: Trypanosoma cruzi phosphomannomutase and mannose-1-phosphate guanylyltransferase assay; format: functional; conditions: 10 µM
[5] = target: T2, Arginase-2, mitochondrial (Homo sapiens) (UniProt P78540); assay: in vitro enzyme assay to detect the production of urea directly proportional to the activity of Arginase II; format: functional; conditions: 33.3 µM; also: in the data most compounds retested in dose-response had high values
T2 sequence (whole entry): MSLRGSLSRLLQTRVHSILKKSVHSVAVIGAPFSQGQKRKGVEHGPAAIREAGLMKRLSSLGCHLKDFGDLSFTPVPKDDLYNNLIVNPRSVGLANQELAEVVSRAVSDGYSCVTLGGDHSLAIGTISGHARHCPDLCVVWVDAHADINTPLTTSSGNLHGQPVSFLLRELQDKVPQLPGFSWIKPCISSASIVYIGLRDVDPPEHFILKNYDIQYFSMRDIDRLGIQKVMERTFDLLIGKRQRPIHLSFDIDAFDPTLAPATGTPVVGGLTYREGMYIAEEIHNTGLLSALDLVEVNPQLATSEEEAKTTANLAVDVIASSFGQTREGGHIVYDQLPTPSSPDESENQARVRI

[6] = target: T3, Proteasome subunit beta (Trypanosoma cruzi) (UniProt O96673); assay: Trypanosoma cruzi proteasome chymotrypsin-like activity (TcProtChymo) assay.; also: in the data most compounds retested in dose-response had high values; format: functional; conditions: 9.37 µM
T3 sequence (whole entry): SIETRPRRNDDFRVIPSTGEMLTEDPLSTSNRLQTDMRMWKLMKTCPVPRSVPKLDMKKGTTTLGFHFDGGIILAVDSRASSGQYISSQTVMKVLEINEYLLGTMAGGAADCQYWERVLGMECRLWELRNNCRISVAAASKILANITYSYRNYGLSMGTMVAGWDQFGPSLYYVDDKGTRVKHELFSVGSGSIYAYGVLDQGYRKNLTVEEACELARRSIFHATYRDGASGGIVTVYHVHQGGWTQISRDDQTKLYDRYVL

Homo sapiens = species on record: Homo sapiens; assay: To identify inhibition of the IFN signalling (Jak-Stat) pathway via expression of an eGFP reporter gene under the control of an IFN-stimulated response element (ISRE) containing MxA promoter.; format: functional; conditions: 30 µM
[7] = target: T4, Tyrosyl-tRNA synthetase, putative (Trypanosoma cruzi (strain CL Brener)) (UniProt Q4DSP6); assay: Trypanosoma cruzi tyrosyl tRNA synthetase (TcYRS) _High Tyrosine SOP; format: functional; conditions: 30 µM; also: in the data most compounds retested in dose-response had high values
T4 sequence (whole entry): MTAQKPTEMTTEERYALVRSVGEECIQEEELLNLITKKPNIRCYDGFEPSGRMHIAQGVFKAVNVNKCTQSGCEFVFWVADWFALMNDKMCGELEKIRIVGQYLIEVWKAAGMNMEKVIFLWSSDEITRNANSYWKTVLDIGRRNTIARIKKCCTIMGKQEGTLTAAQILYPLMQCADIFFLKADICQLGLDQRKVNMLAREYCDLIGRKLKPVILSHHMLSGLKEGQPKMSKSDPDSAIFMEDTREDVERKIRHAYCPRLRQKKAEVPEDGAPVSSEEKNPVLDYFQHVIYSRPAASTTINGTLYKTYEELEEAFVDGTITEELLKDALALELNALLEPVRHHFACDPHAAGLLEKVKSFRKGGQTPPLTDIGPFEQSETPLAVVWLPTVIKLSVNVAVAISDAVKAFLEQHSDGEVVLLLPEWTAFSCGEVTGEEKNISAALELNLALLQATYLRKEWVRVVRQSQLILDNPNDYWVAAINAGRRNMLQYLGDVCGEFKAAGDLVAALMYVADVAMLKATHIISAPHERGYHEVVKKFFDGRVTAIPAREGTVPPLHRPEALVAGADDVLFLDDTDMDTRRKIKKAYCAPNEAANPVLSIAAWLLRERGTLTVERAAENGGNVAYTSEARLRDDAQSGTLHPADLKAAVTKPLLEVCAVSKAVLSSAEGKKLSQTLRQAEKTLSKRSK

[8] = target: T4, Tyrosyl-tRNA synthetase, putative (Trypanosoma cruzi (strain CL Brener)); assay: Trypanosoma cruzi tyrosyl tRNA synthetase (TcYRS) SOP; format: functional; conditions: 30 µM
[9] = target: Chromo domain-containing protein 1 (Saccharomyces cerevisiae (strain ATCC 204508 / S288c) (Baker's yeast)) (UniProt P32657); assay: ScCHD-1 Enzyme Inhibition Assay; format: functional; conditions: 30 µM; also: in the data most compounds retested in dose-response had high values
Chain of Chromo domain-containing protein 1 (Saccharomyces cerevisiae (strain ATCC 204508 / S288c) (Baker's yeast)) (P32657 whole entry, the tested form may be a part): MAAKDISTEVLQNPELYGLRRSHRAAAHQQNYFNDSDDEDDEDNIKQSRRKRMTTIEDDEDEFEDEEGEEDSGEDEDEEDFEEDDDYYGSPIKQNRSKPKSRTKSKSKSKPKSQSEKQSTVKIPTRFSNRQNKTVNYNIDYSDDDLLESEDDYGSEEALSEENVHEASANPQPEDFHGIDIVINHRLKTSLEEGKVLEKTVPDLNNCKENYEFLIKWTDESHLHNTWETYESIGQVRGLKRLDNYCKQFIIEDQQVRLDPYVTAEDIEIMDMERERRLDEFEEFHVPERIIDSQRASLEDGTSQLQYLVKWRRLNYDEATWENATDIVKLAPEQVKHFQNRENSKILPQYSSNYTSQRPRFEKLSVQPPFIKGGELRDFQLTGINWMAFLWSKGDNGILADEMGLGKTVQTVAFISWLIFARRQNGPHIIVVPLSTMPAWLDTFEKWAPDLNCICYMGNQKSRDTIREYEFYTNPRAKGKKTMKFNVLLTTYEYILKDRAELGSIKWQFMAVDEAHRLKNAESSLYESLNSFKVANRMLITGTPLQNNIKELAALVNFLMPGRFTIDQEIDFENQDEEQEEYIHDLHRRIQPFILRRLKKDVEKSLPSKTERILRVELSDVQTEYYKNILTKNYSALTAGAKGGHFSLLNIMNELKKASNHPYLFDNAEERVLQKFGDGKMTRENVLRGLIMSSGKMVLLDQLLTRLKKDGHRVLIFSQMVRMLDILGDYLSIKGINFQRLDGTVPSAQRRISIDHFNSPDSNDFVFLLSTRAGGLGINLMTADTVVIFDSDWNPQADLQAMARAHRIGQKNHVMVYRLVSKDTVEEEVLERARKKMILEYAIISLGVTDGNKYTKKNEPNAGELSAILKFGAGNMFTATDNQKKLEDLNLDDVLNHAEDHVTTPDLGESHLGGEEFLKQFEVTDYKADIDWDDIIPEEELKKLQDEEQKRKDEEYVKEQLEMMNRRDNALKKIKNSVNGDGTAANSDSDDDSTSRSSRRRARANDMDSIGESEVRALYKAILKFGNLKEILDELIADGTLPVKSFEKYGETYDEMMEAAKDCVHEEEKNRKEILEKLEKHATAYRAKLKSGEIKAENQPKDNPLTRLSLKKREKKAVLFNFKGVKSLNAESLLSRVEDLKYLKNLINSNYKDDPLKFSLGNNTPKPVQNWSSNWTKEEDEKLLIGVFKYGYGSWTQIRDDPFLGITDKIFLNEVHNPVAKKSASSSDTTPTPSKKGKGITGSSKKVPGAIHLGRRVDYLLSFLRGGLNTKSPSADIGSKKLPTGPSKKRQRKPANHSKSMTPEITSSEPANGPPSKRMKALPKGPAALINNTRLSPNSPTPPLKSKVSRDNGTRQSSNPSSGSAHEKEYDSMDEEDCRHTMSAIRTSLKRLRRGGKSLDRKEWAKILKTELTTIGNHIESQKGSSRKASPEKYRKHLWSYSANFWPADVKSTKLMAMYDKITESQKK

Chain of Protein translocase subunit SecA (Escherichia coli (strain K12)) (P10408 whole entry): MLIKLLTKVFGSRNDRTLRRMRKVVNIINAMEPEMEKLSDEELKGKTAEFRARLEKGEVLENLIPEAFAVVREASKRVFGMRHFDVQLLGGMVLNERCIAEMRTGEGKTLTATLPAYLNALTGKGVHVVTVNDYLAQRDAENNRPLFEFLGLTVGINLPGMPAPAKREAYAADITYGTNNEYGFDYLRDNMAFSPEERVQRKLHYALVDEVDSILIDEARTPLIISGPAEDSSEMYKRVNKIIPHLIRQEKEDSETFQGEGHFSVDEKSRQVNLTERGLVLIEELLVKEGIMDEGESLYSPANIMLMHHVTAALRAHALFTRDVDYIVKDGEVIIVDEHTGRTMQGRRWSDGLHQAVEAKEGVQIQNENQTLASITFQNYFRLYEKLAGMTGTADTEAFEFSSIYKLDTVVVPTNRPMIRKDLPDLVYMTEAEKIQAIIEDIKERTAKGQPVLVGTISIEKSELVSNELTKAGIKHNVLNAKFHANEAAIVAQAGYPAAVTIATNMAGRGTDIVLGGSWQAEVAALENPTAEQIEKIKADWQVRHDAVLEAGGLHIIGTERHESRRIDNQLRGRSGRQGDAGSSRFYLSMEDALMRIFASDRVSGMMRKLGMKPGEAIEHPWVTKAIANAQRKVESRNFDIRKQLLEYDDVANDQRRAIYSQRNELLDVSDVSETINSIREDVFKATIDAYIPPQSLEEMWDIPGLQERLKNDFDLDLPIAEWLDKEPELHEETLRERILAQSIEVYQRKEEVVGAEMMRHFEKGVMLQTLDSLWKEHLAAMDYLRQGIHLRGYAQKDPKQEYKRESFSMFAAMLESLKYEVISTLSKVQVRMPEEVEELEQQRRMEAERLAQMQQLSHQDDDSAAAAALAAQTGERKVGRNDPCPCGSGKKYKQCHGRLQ
Chain of Sialic acid-binding Ig-like lectin 9 (Homo sapiens) (Q9Y336 whole entry): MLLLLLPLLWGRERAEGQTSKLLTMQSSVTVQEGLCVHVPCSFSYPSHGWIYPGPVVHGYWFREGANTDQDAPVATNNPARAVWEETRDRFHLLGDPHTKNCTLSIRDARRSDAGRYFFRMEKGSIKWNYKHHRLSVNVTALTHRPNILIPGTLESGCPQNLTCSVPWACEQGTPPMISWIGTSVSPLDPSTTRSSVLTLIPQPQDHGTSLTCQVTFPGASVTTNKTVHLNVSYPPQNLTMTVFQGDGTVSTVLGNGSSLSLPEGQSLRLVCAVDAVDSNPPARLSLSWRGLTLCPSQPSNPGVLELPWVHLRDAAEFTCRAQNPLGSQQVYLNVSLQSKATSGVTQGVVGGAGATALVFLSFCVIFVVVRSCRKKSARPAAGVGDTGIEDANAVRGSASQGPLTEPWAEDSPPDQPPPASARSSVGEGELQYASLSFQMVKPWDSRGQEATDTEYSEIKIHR

| Compound | Percent Effect [1] | Percent Effect [2] | Percent Effect [3] | Percent Effect [4] | Percent Effect (Trypanosoma cruzi) | Percent Effect [5] | Percent Effect [6] | Percent Effect (Homo sapiens) | Percent Effect [7] | Percent Effect [8] | Percent Effect [9] |
| --- | --- | --- | --- | --- | --- | --- | --- | --- | --- | --- | --- |
| CCS(=O)(=O)N1Cc2nccn2CC(COc2cccnc2)C1 (stereo not given) | -5.39% | 10.7% | -4.67% | 3.69% | 3.48% | -35.7% | 15.4% | 3.42% | 7.29% | 12.5% | -8.7% |
| Cc1cnn(CCC(=O)N2CCCC(c3nc(C)no3)C2)c1 (stereo not given) | -3.87% | 24.3% | -8.95% | -1.06% | 5.94% | -4.41% | 16.9% | 11.1% | 4.43% | 23.5% | -10.1% |
| CCn1cc(N)c(C(=O)NCc2cnn(C)c2)n1 | -3.38% | 5.2% | 2.98% | 0.256% | -1.48% | -8.28% | 9.48% | -5.92% | 6.45% | 11.1% | 1.02% |
| Cc1cccc(CS(=O)(=O)CC(=O)NCCCOC(C)C)c1 | -4.74% | 18.2% | -13.1% | 5.88% | 9.74% | 3.92% | 4.05% | 23.9% | 7.77% | 24.4% | -10.7% |
| CN1CCCC1CNC(=O)CCCOCc1ccccc1 (stereo not given) | -4.32% | 2.63% | 1.84% | 9.93% | 2.44% | 2.3% | -4.01% | -1.82% | 5.39% | 7.32% | 6% |
